The panel holds about 83,000 compounds, 20% with a hit somewhere; the sample as a whole holds those more often.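 Interpretation: 100, growth as untreated; towards 0, rising growth inhibition; 0, no net growth; 0 to -100, cell death. Compounds scoring below 10 were considered active.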 Active and inactive are the calls of the source.
Test system: MDA-MB-468 breast
Assay: NCI-60 one-dose screen, 48 h (100 = growth as untreated, 0 = no growth, -100 = all killed)
Settings: 10 µM unless noted

| SMILES | growth |
| --- | --- |
| CC1(C)Oc2cc3oc(=O)ccc3cc2C[C@@H]1OCCOS(=O)(=O)c1ccc(C#N)cc1 | 90.6% (inactive) |
| CCCCCCCCCCCCCCCCCCn1cc(COc2ccc(C=O)cc2)nn1 | 104% (inactive) |
| COc1ccc2[nH]c(-c3ccccc3)c(C=C(C#N)C#N)c2c1 | -4.84% (active) |
| O=C(O)CCC(=O)Nc1nnc(-c2ccccc2)s1 | 116% (inactive) |
| CCCCN(CCCC)CCCO | 106% (inactive) |
| CC(O)c1cccc(/C(N)=N/C(N)=N/c2nc3ccccc3s2)c1 (configuration not stated) | 103% (inactive) |
| CCC(C)NC(=O)c1ccccc1C (configuration not stated) | 86.7% (inactive) |
| Cc1cc(=O)[nH]c(=O)n1Cc1cn(-c2c3ccccc3nc3ccccc23)nn1 | -66.7% (active) |
| Cc1ccc2c(n1)C(=O)C(Cl)=C(Nc1ccc(N3CCN(C)CC3)cc1)C2=O | -84.6% (active) |
| Cc1cc(=O)oc2c1ccc1oc(C#N)c(C)c12 | 114% (inactive) |
| Nc1c(C(=O)Nc2ccccc2)sc2nc3c(cc12)CN(Cc1ccccc1)CC3 | 76.2% (inactive) |
| COCCOc1cc2ncnc(N3CCN(c4ncc(S(=O)(=O)N5CCCCC5)cn4)CC3)c2cc1OCCOC | 75.3% (inactive) |
| Cc1cc(NCC(=O)Nc2ccc(-c3nc4ccccc4s3)cc2)no1 | -46.7% (active) |
| CCOC(=O)c1cnn(CC(C)O)c1NC(=O)NCc1ccccc1C(F)(F)F (configuration not stated) | 103% (inactive) |
| O=C1C(=O)N(Cc2ccc(-c3ccccc3)cc2)c2ccc(OC(F)(F)F)cc21 | 25% (inactive) |
| C#Cc1nc(C(=O)NCCCCCCC(=O)NO)cs1 | -33.8% (active) |
| C=C1C(=O)O[C@H]2[C@H]1CC/C(COC(=O)c1c[nH]c3ccccc13)=C\CC[C@@]1(C)O[C@@H]21 | -68.5% (active) |
| CC1CN(CCO)CC(C)O1 (configuration not stated) | 108% (inactive) |
| CCCCCCCCCc1ccc(OC(C)=O)cc1 | 104% (inactive) |

| SMILES | growth |
| --- | --- |
| Cc1nc2sc(C(=O)Nc3cccc(Br)c3C)c(N)c2cc1C(O)c1ccccc1 (configuration not stated) | 17.9% (inactive) |
| COc1cc2ccc(C(C)=O)cc2cc1OC | 106% (inactive) |
| O=c1nc2oc3ccc4ccccc4c3cc-2s1 | -3.68% (active) |
| CCN=C1C=CC(=C(c2ccc(N)cc2)c2ccc(N(CC)CC)c(C)c2)C=C1 | -32.9% (active) |
| COC(=O)C1=C(C(=O)Nc2cccnc2)C2OC1(C(Cc1ccccc1)Oc1ccccc1)C1OC21 (configuration not stated) | -66.3% (active) |
| O=C1C=CC(=O)N1c1ccc(O)cc1 | 88.9% (inactive) |
| Cc1nc2sc(C(=O)Nc3cccc4ccccc34)c(N)c2cc1C(C)O (configuration not stated) | 25.3% (inactive) |
| COC(=O)c1ccc(NC2=C(Cl)C(=O)c3nc(C)ccc3C2=O)cc1 | 56% (inactive) |
| CCOC(=O)c1sc2nc(-c3cc(OC)c(OC)c(OC)c3)nc(N3CCOCC3)c2c1C | 11.3% (inactive) |
| COc1ccc(/C=C2\CN(Cc3cn(CCNc4ccnc5cc(Cl)ccc45)nn3)C/C(=C\c3ccc(OC)c(OC)c3)C2=O)cc1OC | -37.7% (active) |
| Cc1cc(=O)n(Nc2ccccc2)c(O)c1C#N | 108% (inactive) |
| N#CC1=C(N)Oc2c(ccc3ccccc23)C1c1cc2ccccc2n2nnnc12 (configuration not stated) | -8.83% (active) |
| COc1ccc(Cl)cc1NC(=O)c1cc2c([nH]1)-c1nc(N)sc1CCC2 | 103% (inactive) |
| CC(C)n1cnc2c(Nc3cccc(Cl)c3)nc(N[C@H]3CCCC[C@@H]3N)nc21 | 20% (inactive) |
| C=C1C(=O)O[C@H]2[C@H]1CC/C(COC(=O)NCc1ccc(Cn3c(=O)sn(CCCCC)c3=O)cc1)=C\CC[C@@]1(C)O[C@@H]21 | 3.66% (active) |
| Cc1[nH]c(=O)[nH]c(=O)c1CCSSCCc1c(C)[nH]c(=O)[nH]c1=O | 105% (inactive) |
| CC(=O)N[C@H](C(=O)N[C@@H](CCCNC(=N)N)C(=O)N[C@@H](CCCCN)C(=O)N[C@@H](CCCNC(=N)N)C(=O)N[C@]1(C)CCC/C=C\CCC[C@@](C)(C(=O)N[C@@H](CC(C)C)C(=O)N[C@@H](CC(C)C)C(=O)N[C@@H](CCC(N)=O)C(=O)N[C@@H](CCC(=O)O)C(=O)N[C@@H](CCCNC(=N)N)C(=O)N[C@@H](CCC(=O)O)C(=O)N[C@@H](CC(C)C)C(=O)N[C@H](C(=O)N[C@@H](CCC(=O)O)C(N)=O)C(C)C)NC(=O)[C@H](CCCNC(=N)N)NC(=O)[C@H](CC(C)C)NC1=O)C(C)C | 109% (inactive) |
| COc1ccccc1-n1cc(C#N)c(N)c1C(=O)c1ccc(Cl)cc1 | 51.6% (inactive) |

Source: PubChem BioAssay (NCI)
